Inconclusive results are not listed. Values without a mark were called inactive. Activity calls are given as the source filed them. Calls follow the shape of the dose curve; as a rule, active = well fitted cell-killing curve with a large enough effect; inconclusive = small, poorly fitted or top-dose-only effect, or effect the other way; inactive = no such curve, though single readings can be large or run the other way.
experiment: Quantitative High-Throughput drug screen in 47 multiple myeloma cell lines against the NCATS MIPE library collection: PE2_PLB cell viability assay (AID 1919869); settings: PE2_PLB myeloma cells viability, ATP luminescence, 48 h; series mostly up to 45.8 µM; viability (% of control): at the top concentration; also: nearly all actives have a fitted effect of over 35% in size;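 as to viability (% of control): 100% = DMSO-only wells and 0% = cell-free media-only wells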
How it was run: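 Inhibition of viability over 48 h was scored by ATP content (CellTiter-Glo) in 500-cell wells. Zero and full viability were defined by media-only and DMSO-only wells.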
Potency is read from the fitted curve at half-maximal effect.

Row | Structure (SMILES) | viability (% of control) [%] | Potency
1 | CC(N[C@H]1C[C@H]1c1ccccc1)c1ccc2c(c1)OCCO2 (stereo partly specified) | 101 | 
2 | CC(=Cc1csc(C)n1)[C@@H]1C[C@H]2O[C@]2(C)CCC[C@H](C)[C@@H](O)[C@@H](C)C(=O)C(C)(C)[C@@H](O)CC(=O)O1 | 55.2 | 
3 | NC1CC1c1ccccc1 (stereo unspecified) | 110 | 
4 | CC(C)(O)C(=O)Nc1ccc([N+](=O)[O-])c(C(F)(F)F)c1 |  | 9.35 µM (active)
5 | CCOC(=O)c1cncn1[C@H](C)c1ccccc1 | 90.6 | 
6 | C[C@](O)(COc1ccc(C#N)cc1)C(=O)Nc1ccc(C#N)c(C(F)(F)F)c1 |  | 18.7 µM (active)
7 | CCN(CC)C(=O)c1ccc(C2=CC3(CCNCC3)Oc3cccc(O)c32)cc1 | 118 | 
8 | C#CC1(O)CCC2C3CCC4=CC(=O)CCC4(C)C3CCC21C (stereo unspecified) | 99.6 | 
9 | C[C@]12CC[C@@H]3[C@@H](CCC4=CC(=O)CC[C@@H]43)[C@@H]1CC[C@@H]2OC(=O)CCc1ccccc1 | 137 | 
10 | CCOP(=O)(OCC)C(C)NC(=O)N(CCCl)N=O (stereo unspecified) | 121 | 
11 | CC(=O)N(C)c1cccc(-c2ccnc3c(C(=O)c4cccs4)cnn23)c1 | 105 | 
12 | c1ccc(CCCN2CCN(CCOC(c3ccccc3)c3ccccc3)CC2)cc1 |  | 18.7 µM (active)
13 | O=C(O)CNC(=O)c1c(O)c2ccccc2n(Cc2ccccc2)c1=O | 116 | 
14 | CCOC(=O)c1c(C(C#N)=CN)c2ccc(Cl)c(Cl)c2n1C | 88.8 | 
15 | O=C(Oc1ccc([N+](=O)[O-])cc1)N1CCC(C(O)(c2ccc3c(c2)OCO3)c2ccc3c(c2)OCO3)CC1 |  | 16.6 µM (active)
16 | NC1=NC(=O)N2CC12 (stereo unspecified) |  | 13.2 µM (active)
17 | CC(C)N(CCNC(=O)CN1CCCC1=O)C(C)C | 116 | 
18 | COc1cc([C@@H]2c3cc4c(cc3[C@@H](O)C3COC(=O)C32)OCO4)cc(OC)c1O (stereo partly specified) |  | 0.0526 µM (active)
19 | CCCN1CCO[C@@H]2c3cc(O)ccc3OC[C@@H]21 | 111 | 
20 | C[C@]12CC[C@H](O)CC1=CC[C@H]1[C@H]3CCC(=O)[C@@]3(C)CC[C@@H]12 | 87.1 | 
21 | CC1(N2CCC(n3c([C@@H]4CCCNC4)nc4ccccc43)CC2)CCCCCCC1 |  | 16.6 µM (active)
22 | CC(=CCCC1=CCC(C2=CC(=O)OC2O)OC1O)CCC1=C(C)CCCC1(C)C (stereo unspecified) | 98.5 | 
23 | C[C@@H]1CC[C@@]2(OC1)O[C@H]1C[C@H]3[C@@H]4CC=C5C[C@@H](O[C@@H]6O[C@H](CO)[C@@H](O[C@@H]7O[C@@H](C)[C@H](O)[C@@H](O)[C@@H]7O)[C@H](O)[C@@H]6O[C@@H]6O[C@@H](C)[C@H](O)[C@@H](O)[C@@H]6O)CC[C@]5(C)[C@@H]4CC[C@]3(C)[C@@H]1[C@H]2C |  | 4.69 µM (active)
24 | COc1ccc2c(c1)[C@]13CCCCC1C(C2)N(C)CC3 (stereo partly specified) | 92 | 
25 | C[C@]12Cc3cn[nH]c3C[C@@H]1CC[C@@H]1[C@H]2CC[C@@]2(C)[C@H]1CC[C@]2(C)O | 114 | 
26 | C[C@]12CCC(=O)C(O)=C1CC[C@@H]1[C@H]3CCC(=O)[C@@]3(C)CC[C@@H]12 | 87.2 | 
